Drawing on PubChem BioAssay (Tox21), this text covers Potency and outcome for eight molecules.

Structures are written as SMILES. Values joined by “and” are separate entries in the source; they are usually repeats but may differ in a detail not shown here. Equal values may be shown once. Results filed as inconclusive are left out. The source holds several records for some structures; these can differ, active in one and inactive in another. Active and inactive are the calls of the source. Unless noted, the call rests on the fitted dose curve; in most records, active means well fitted curve in the direction sought with a large enough effect in the repeat runs; inconclusive means weak or mixed curves; inactive means no such curve, though single readings can be large; an effect the other way counts as inactive or inconclusive.

Assay [1] can be described thus: qHTS assay for small molecule agonists of the p53 signaling pathway (AID 651631; calls by dose curve; further: nearly all actives have a fitted effect of over 15% in size). In a few lines:
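Agonist mode screen using a stably integrated beta-lactamase gene under p53 response elements in HCT-116 cells. Compound exposure lasts 16 h at 37 °C; fluorescence intensity is measured following 2 h FRET substrate loading.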
(Quantitative high-throughput screening tests each substance at several concentrations.)

Assay [2] can be described thus: qHTS assay for small molecule agonists of the p53 signaling pathway - cell viability (AID 651633; calls by dose curve;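 further: p53RE-bla HCT reporter cells with a stable beta-lactamase p53 reporter; series mostly up to about 83 µM; nearly all actives have a fitted effect of over 30% in size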). In outline: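 p53RE-bla cells, seeded at 4,000 per well and rested 5 h at 37 C/5% CO2, received compounds in DMSO for 16 h at 37 C. CellTiter-Glo was then added, and luminescence was read after 30 min at room temperature to gauge cytotoxicity.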
Assay [3] can be described thus: qHTS assay for small molecules that induce genotoxicity in human embryonic kidney cells expressing luciferase-tagged ATAD5 - cell viability (AID 651634; calls by dose curve; further: nearly all actives have a fitted effect of over 25% in size; further: potency means the concentration at half of the fitted maximal effect). In outline:
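HEK293T cells carrying luciferase-tagged ATAD5, 2,000 cells/well, exposed to compound for 15.5 hr at 37C. Viability read as live-cell protease activity by CellTiter-Fluor fluorescence after 30 min at 37C.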

Assay [4] in a line: qHTS assay for small molecule disruptors of the mitochondrial membrane potential - cell viability (AID 720634; calls by dose curve; further: nearly all actives have a fitted effect of over 20% in size; further: potency means the concentration at half of the fitted maximal effect). In a few lines:
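HepG2 cells, 2,000 per well, attached overnight, then treated 1 hr at 37 C, 5% CO2. Viability read as ATP by CellTiter-Glo luminescence after 30 min at room temperature. Read in the same wells as the m-MPI membrane-potential dye assay.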

Assay [5] can be described thus: qHTS assay for small molecule disruptors of the mitochondrial membrane potential (AID 720635). Further: potency means the concentration at half of the fitted maximal effect. In a few lines: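 HepG2 cells (2,000/well) attached overnight at 37C, then took compound for 1 hr at 37C, 5% CO2. Mito-MPS dye was added for 30 min; fluorescence was read at 490/535 nm (monomers) and 540/590 nm (aggregates).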
The nature of assay [6]: qHTS assay to test for compound auto fluorescence at 590 nm (red) in HepG2 cells (AID 720674). In a few lines:
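Compound auto-fluorescence is scored relative to Rose Bengal sodium, measured at 540/590 nm in live HepG2 cultures after 1 hr compound contact (37 C, 5% CO2).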

A short description of assay [7]: qHTS assay to test for compound auto fluorescence at 535 nm (green) in HepG2 cells (AID 720675).
Assay [8] is described as follows: qHTS assay to test for compound auto fluorescence at 460 nm (blue) in HEK293 cells (AID 720678). In outline: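 Triamterene serves as the blue fluorophore standard. Compound signal at 405/460 nm is read in HEK293 wells (2,000 cells, 10% dialyzed FBS) after overnight treatment at 37C.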
The nature of assay [9]: qHTS assay to test for compound auto fluorescence at 590 nm (red) in HEK293 cells (AID 720679). In outline:
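We plated HEK293 cells in 10% dialyzed FBS medium, let them adhere for 4-5 hr, then added 23 nL compound. Overnight at 37C and 5% CO2 preceded fluorescence measurement at 540/590nm.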

Assay [10] is described as follows: qHTS assay to test for compound auto fluorescence at 535 nm (green) in HEK293 cells (AID 720680).
The nature of assay [11]: qHTS assay to test for compound auto fluorescence at 460 nm (blue) in HEK293 cell free culture (AID 720681). In outline: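 Test compounds were pinned into cell-free culture medium (DMEM with 10% FBS) and fluorescence was read directly at Ex/Em 405/460 nm. Signals were expressed as fluorescence equivalents of triamterene, with DMSO vehicle as control.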
A short description of assay [12]: qHTS assay to test for compound auto fluorescence at 535 nm (green) in HEK293 cell free culture (AID 720682). In a few lines: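 No cells present: wells hold DMEM supplemented with 10% FBS, into which compound or vehicle is pinned. Green emission is then recorded (485 nm excitation, 535 nm emission) and scaled to fluorescein.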
The nature of assay [13]: qHTS assay to test for compound auto fluorescence at 590 nm (red) in HEK293 cell free culture (AID 720683). In outline: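 Tox21 10K library compounds were pinned into cell-free DMEM with 10% FBS and fluorescence was read at excitation 540 nm. Activity is expressed as Rose Bengal sodium equivalency.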
The nature of assay [14]: qHTS assay to test for compound auto fluorescence at 590 nm (red) in HepG2 cell free culture (AID 720684). In outline: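 Red fluorescence (540 nm excitation, 590 nm emission) was measured after compound transfer into cell-free MEM supplemented with 10% FBS. Values are equivalencies against Rose Bengal sodium.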
The nature of assay [15]: qHTS assay to test for compound auto fluorescence at 460 nm (blue) in HepG2 cell free culture (AID 720685). In outline: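 Compound (23 nL) or DMSO pinned into cell-free MEM with 10% FBS; blue fluorescence read at 405/460 nm excitation/emission, expressed as auto-fluorescence equivalency to triamterene.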
Assay [16] can be described thus: qHTS assay to test for compound auto fluorescence at 535 nm (green) in HepG2 cell free culture (AID 720686).
The target of assay [17] is Glucocorticoid receptor (Homo sapiens) (UniProt P04150). The experiment in a line: qHTS assay to identify small molecule agonists of the glucocorticoid receptor (GR) signaling pathway (AID 720691; active means well fitted activation curve with a large enough effect in the signal ratio in the repeat runs, not every such curve was filed as active; the % refers to the signal ratio). In a few lines:
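GR-bla HeLa cells carrying a GRE-driven beta-lactamase reporter, exposed to compounds for 18 h at 37 C. Reporter activation read as fluorescence after 2 h with LiveBLAzer B/G FRET substrate at room temperature.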

The target is the same in assay [18]. The experiment in a line: qHTS assay to identify small molecule antagonists of the glucocorticoid receptor (GR) signaling pathway (AID 720692; active means well fitted inhibition curve with a large enough effect in the signal ratio in the repeat runs, not every such curve was filed as active; the % refers to the signal ratio). In outline:
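GR-bla HeLa cells carrying a GRE-driven beta-lactamase reporter received compound after 4 h plating, then dexamethasone (5 nM final). After 18 h at 37C, the FRET substrate was loaded for 2 h at room temperature and fluorescence read.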

Assay [19] can be described thus: qHTS assay for small molecules that induce genotoxicity in human embryonic kidney cells expressing luciferase-tagged ATAD5 (AID 651632). Further: nearly all actives have a fitted effect of over 15% in size. In a few lines: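 HEK293T cells carrying luciferase-tagged ATAD5 were given compound or DMSO vehicle and incubated 16 hr at 37C, 5% CO2. Luciferase activity was read after 30 min at room temperature with Amplite; a rise signals genotoxic stress.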

The nature of assay [20]: qHTS assay to test for compound auto fluorescence at 460 nm (blue) in HepG2 cells (AID 720687). In a few lines: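 Cells (2,000/well in MEM with 10% FBS) attached overnight at 37 C, then were exposed to compound or DMSO for 1 hr at 37 C, 5% CO2. Fluorescence read at Ex/Em 405/460 nm, expressed as triamterene-equivalent signal.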

Glucocorticoid receptor (Homo sapiens), sequence (P04150 whole entry, looked up): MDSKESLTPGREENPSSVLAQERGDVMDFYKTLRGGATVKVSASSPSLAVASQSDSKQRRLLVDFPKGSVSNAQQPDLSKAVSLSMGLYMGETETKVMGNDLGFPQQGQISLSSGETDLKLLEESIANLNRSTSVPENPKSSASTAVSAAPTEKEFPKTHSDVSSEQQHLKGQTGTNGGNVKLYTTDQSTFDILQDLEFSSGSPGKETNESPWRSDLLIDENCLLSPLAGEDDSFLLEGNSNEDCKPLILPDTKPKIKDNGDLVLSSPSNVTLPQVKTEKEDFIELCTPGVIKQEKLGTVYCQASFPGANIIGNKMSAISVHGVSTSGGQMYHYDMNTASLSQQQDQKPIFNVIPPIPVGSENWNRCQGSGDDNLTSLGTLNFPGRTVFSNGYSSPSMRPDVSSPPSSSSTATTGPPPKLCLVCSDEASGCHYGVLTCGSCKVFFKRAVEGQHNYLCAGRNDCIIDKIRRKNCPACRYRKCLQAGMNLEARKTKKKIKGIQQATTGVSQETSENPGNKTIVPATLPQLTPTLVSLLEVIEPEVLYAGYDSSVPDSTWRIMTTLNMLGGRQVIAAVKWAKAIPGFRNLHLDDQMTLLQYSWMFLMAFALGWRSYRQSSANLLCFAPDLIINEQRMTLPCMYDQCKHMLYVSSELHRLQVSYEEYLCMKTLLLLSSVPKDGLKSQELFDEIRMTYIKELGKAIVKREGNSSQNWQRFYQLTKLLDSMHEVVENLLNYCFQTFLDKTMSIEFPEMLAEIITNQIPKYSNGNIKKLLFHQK

Take `O=C(O)c1cc(N=Nc2ccc(S(=O)(=O)Nc3ccccn3)cc2)ccc1O`: the Potency entry in assay [1], in assay [2], in assay [4], in [5] and in [17] was “inactive” each time. In addition, in assay [3], the Potency was 23.7 µM (active) and 27.4 µM (active) and 48.6 µM (active). In addition, the result in assay [6], in assay [7], in assay [8], in assay [9], in [10] and in assay [11] was inactive. Besides, the molecule was called inactive in [12], in [13], in assay [14], in assay [15], in assay [16] and in assay [18].
`Nc1ccc(S(=O)(=O)Nc2nccs2)cc1`: the Potency result in [1], in assay [19], in assay [2], in [3], in [4] and in assay [5] was “inactive” throughout. In assay [17], the Potency result was “inactive”. Besides, the call in assay [6], in assay [7], in assay [8], in assay [9], in assay [10] and in [11] was inactive. The outcome in assay [12], in assay [13], in assay [14], in assay [15] and in [18] was inactive.
`OCCc1ccccc1`: the Potency entry in assay [1], in [2], in [3], in [4] and in assay [5] was “inactive” each time. Besides, the outcome in [6], in assay [7], in assay [8], in assay [9], in [10] and in assay [11] was inactive. The molecule was called inactive in assay [12], in assay [13], in assay [14], in assay [15], in [16] and in assay [20].
In the case of `CCOc1ccc(NC(=O)CC(C)O)cc1` (stereo unspecified), the Potency result in assay [1], in assay [2], in assay [3], in assay [4] and in assay [5] was “inactive” throughout. For the same molecule, the molecule was called inactive in assay [6], in assay [7], in assay [8], in [9], in [10] and in assay [11]. The molecule was called inactive in assay [12], in [13], in assay [14], in assay [15] and in assay [16].
For the molecule `CCCN(CCC)S(=O)(=O)c1ccc(C(=O)O)cc1`, the Potency result in assay [1], in assay [2], in [3], in assay [4], in [5] and in [17] was “inactive” throughout. In addition, the outcome in assay [6], in [7], in assay [8], in [9], in assay [10] and in assay [11] was inactive. Further, the outcome in assay [12], in assay [13], in [14], in assay [15] and in [18] was inactive.
For the molecule `Cn1cc[nH]c1=S`, the Potency result in [3], in [4] and in assay [5] was “inactive” throughout. Moreover, the molecule was classed as inactive in assay [6], in [7], in assay [8], in [9], in [10] and in assay [11]. In addition, the molecule was called inactive in [12], in assay [13], in [14] and in [15].
Take `CCCCOC(=O)CC(CC(=O)OCCCC)(OC(C)=O)C(=O)OCCCC`: the Potency entry in [1], in assay [2], in assay [3] and in assay [17] was “inactive” in each case. Besides, the Potency result in assay [4] is “inactive and 7.78 µM (active)”; in assay [5] it was 8.73 µM (active). Besides, the molecule was called inactive in assay [6], in assay [7], in assay [8], in assay [9], in [10] and in assay [11]. The call in assay [12], in [13], in assay [14], in assay [15] and in assay [18] was inactive.
As for `CCCCC1C(=O)N(c2ccccc2)N(c2ccccc2)C1=O`, the Potency result in assay [1], in [2], in [3] and in assay [17] was “inactive” each time. Besides, the outcome in assay [6], in assay [7], in assay [8], in assay [9], in assay [10] and in assay [11] was inactive. The molecule was called inactive in [12], in [13], in assay [14], in assay [15] and in assay [18].
